Jurkat NFkB inh: inhibitors of the PMA/ionomycin-induced NF-kB reporter in Jurkat cells. PMA/ionomycin-induced NF-kB luciferase reporter, luminescence. inhibition, % at 4 µM. 330,000 compounds, 0.53% hits; in the data active = inhibition above about 50%
CSC inhib: cancer stem cell inhibition. cancer stem cell-like cells viability, luminescence. inhibition, % at 7.5 µM. 300,000 compounds, 1.1% hits. AID 2717; in the data active = inhibition above about 75%; inconclusive = no clear call, values can overlap the other calls; tested in HMLE shEcad cells
Beta apoptosis: beta cell apoptosis inhibition; INS-1E cytokine-induced death, ATP luminescence, 48 h; percent of positive-control rescue, neutral wells zero; protection from apoptosis, % (concentration not given with the values); 300,000 compounds, 0.8% hits; AID 435005;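 active = Every replicate reaches about 75%, or at least half do and their mean reaches it too, limit read from the data; inconclusive = At least half of replicates reach the limit but their mean does not; inactive = Under half of replicates reach the limit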;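 note: 0% = cytokine-treated negative control wells and 100% = positive control rescue; higher means more ATP so stronger rescue from cytokine killing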
Gli-Sufu antag: blocks Gli-Sufu signaling in a luciferase reporter. inhibition, % at 5 µM. 340,000 compounds, 0.74% hits. Sufu-KO-LIGHT fibroblasts, Gli luciferase reporter luminescence;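 active = inhibition above about 55%, limit read from the data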;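 note: 0% = DMSO-treated cells and 100% = wells with medium but no cells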
697 NFkB inh: inhibitors of the PMA/ionomycin-induced NF-kB reporter in 697 B cells. 697 B-cell NF-kB luciferase reporter, 16 h. inhibition, % at 4 µM. 330,000 compounds, 0.33% hits. AID 435022; in the data active = inhibition above about 35%
Mdm2-MdmX inh: disrupts the human Mdm2-MdmX interaction; SaOS-2 split-luciferase Mdm2/MdmX complementation, luminescence; 330,000 compounds, 3% hits; AID 485346; inhibition, % at 8 µM; O15151+Q00987;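 active = inhibition of at least 50% at 8 µM in the primary screen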
Target sequence (O15151 whole entry, looked up): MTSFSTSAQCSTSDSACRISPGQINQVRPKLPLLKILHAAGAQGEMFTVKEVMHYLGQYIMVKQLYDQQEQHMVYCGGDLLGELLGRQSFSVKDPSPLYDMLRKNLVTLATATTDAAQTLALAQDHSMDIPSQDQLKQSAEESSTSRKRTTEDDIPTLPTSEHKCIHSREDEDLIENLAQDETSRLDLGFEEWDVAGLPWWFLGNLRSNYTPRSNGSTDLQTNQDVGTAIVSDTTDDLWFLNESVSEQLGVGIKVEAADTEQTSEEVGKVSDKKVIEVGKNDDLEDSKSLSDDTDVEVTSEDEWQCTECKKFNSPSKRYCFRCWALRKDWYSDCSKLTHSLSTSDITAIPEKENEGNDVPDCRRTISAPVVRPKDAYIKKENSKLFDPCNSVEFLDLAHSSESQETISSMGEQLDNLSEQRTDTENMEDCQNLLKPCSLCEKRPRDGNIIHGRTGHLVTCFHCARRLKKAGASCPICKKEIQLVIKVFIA
Target sequence (Q00987 whole entry, looked up): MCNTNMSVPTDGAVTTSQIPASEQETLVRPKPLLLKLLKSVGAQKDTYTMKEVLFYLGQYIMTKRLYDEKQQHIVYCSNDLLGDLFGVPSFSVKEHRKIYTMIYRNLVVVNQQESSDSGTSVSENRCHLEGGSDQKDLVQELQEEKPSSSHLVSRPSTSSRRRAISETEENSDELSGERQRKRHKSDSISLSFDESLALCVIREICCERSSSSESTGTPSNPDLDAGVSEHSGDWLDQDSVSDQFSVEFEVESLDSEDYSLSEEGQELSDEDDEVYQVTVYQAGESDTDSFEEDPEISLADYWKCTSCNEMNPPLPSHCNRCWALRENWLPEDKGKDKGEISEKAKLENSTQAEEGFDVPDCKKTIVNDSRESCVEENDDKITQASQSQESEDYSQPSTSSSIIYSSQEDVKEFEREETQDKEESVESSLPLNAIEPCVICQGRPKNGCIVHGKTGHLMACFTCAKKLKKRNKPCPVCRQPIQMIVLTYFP
Mdm2 MdmX conf: human Mdm2/MdmX binding inhibition, confirmed | inhibition, % at 8 µM | 10,000 compounds, 55% hits | shares compounds with Mdm2-MdmX inh | luminescent assay | AID 489028; in the data active = inhibition above about 40%
Full FLuc ctr: full-length luciferase inhibition in Mdm2/MdmX counter-screen; shares compounds with Mdm2-MdmX inh; SaOS-2 full-length luciferase counterscreen, luminescence; inhibition, % at 8 µM; 6,200 compounds, 77% hits;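 active = mean inhibition at 8 µM reaching about 37%, which flags the compound as non-specific, limit read from the data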;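 note: p53-null SaOS-2 cells with luciferase driven by a doxycycline-inducible promoter; compound on cells about two nights before reading with doxycycline added after day one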
Numbers without * were called inactive; ? = inconclusive; . = no result given. An excerpt weighted towards active compounds, which were near 4.5% of everything screened.

SMILES | Jurkat NFkB inh | CSC inhib | Beta apoptosis | Gli-Sufu antag | 697 NFkB inh | Mdm2-MdmX inh | Mdm2 MdmX conf | Full FLuc ctr
Cc1c(C(=O)N2CCC(C)CC2)oc2ccc3c(c12)C(O)CC1(CCCCC1)O3 (stereo not given) | 11 | 12 | 4 | 11 | -113 | 76* | 23 | .
CN(C)CCCn1c(SCC(=O)Nc2nc(-c3cccc(Br)c3)cs2)nc2ccccc2c1=O | 8 | ? | 15 | 15 | -5 | 100* | 56* | 115*
Oc1ccc(N=Nc2ccccc2C(F)(F)F)c2cccnc12 | 37 | 100* | 90* | 11 | -10 | 83* | 86* | 23
CCCCCCc1cc2cc(C(=O)NCc3ccccc3)c(=N)oc2cc1O | -1 | 27 | 16 | 6 | -10 | 14 | . | .
Cc1nn(-c2ccccc2)c(N2CCCC2)c1/C=N/NC(=O)c1cc(-c2ccccc2)nc2ccccc12 | 7 | 21 | 9 | 7 | 1 | 57* | 47* | 68*
COc1cccc(NC(=O)Nc2nnc(-c3ccccc3SCc3ccccc3)s2)c1 | 12 | 0 | 34 | 1 | -8 | 53* | 33 | .
Cc1ccc(N(CC(=O)NC2CCCCC2)S(=O)(=O)c2cccs2)cc1 | 1 | -6 | -4 | 4 | -4 | 66* | 12 | .
C=CCSc1nc(-c2ccccc2)c(C#N)c(=O)[nH]1 | 0 | 1 | -4 | 0 | 11 | -15 | . | .
O=C(Cc1ccccc1)N/N=C/c1cc(Br)cc(Br)c1O | -10 | 29 | 73 | 13 | 13 | 59* | 73* | 44*
CC(C)(C)OC(=O)C[C@H]1C/C=C\C[C@H](CC(=O)N(CCO)Cc2ccccc2)C(=O)N[C@H](C(C)(C)C)COC1=O | 2 | 0 | -5 | 1 | 11 | 9 | . | .
CC(OC(=O)c1nn(C)c(=O)c2ccccc12)C(=O)Nc1ccc(S(N)(=O)=O)cc1 (stereo not given) | 1 | -9 | 1 | -7 | 28 | 6 | . | .
COc1ccc(C2/C(=C(/O)c3ccc(C)cc3)C(=O)C(=O)N2C)c(OC)c1 (stereo not given) | -4 | -7 | -4 | 10 | 5 | 12 | . | .
CC(Oc1ccccc1F)C(=O)Nc1ccc2ccccc2c1 (stereo not given) | -67 | 6 | -2 | -2 | -182 | 68* | 63* | 66*
CN(C(=O)COc1ccc(Oc2ccccc2)cc1)C1CCS(=O)(=O)C1 (stereo not given) | 4 | 19 | -5 | -7 | -12 | 19 | . | .
CC1(C)Cc2c(sc(NC(=O)c3ccc(S(=O)(=O)N4CCCCCC4)cc3)c2C(N)=O)C(C)(C)N1 | 11 | . | . | 8 | -21 | 85* | 17 | .
CCCOCc1ccc(O)c2ncccc12 | -12 | 32 | 107* | 1 | -12 | 75* | 56* | 28
Cc1cc(C)c2nc(NNC(=O)c3ccc(S(=O)(=O)N4CCc5ccccc5C4)cc3)sc2c1 | 8 | 104* | 87* | 2 | -19 | 82* | 86* | 38*
CN(c1ccccc1)c1ccc(/C=C(\C#N)c2nnc3n2CCCCC3)cc1[N+](=O)[O-] | -11 | 80* | 4 | 1 | -52 | 66* | 34 | .
O=C(Nc1ccccc1)OCCOc1ccc(Cl)cc1Cl | . | . | . | -28 | . | . | . | .
Cc1nc2ccccc2cc1OCc1ccccc1 | 19 | -6 | 43 | 26 | -41 | 9 | . | .
O=S(=O)(c1ccc2nnn(O)c2c1)N1CCOCC1 | -16 | -20 | -3 | 2 | 6 | 15 | . | .
COc1ccc(C[C@H]2CN3C(=NC[C@@H]3Cc3ccccc3)N2CCNC(=O)c2ccc(C)c(Br)c2)cc1 | 10 | 13 | 50 | 30 | 15 | 100* | 42* | 57*
CCSc1nc(-c2ccccc2)nc(C(Cl)Cl)n1 | -7 | 100* | 94* | 15 | -7 | 98* | 100* | 4
O=C(NCCC(=O)N(Cc1ccco1)Cc1cccs1)c1ccc([N+](=O)[O-])cc1 | 7 | . | . | 5 | -19 | 9 | . | .
COC(=O)c1ccccc1NC(=O)NCc1ccncc1 | -15 | 4 | -1 | -2 | -41 | -34 | . | .
SMILES | Jurkat NFkB inh | CSC inhib | Beta apoptosis | Gli-Sufu antag | 697 NFkB inh | Mdm2-MdmX inh | Mdm2 MdmX conf | Full FLuc ctr
Cc1ccccc1S(=O)(=O)Cc1ccc(C(=O)N2CC(C)CC(C)C2)o1 (stereo not given) | 0 | 8 | -9 | 1 | 0 | -2 | . | .
CN(C)N1C(N)=C(C#N)C(c2cccc3ccccc23)C2=C1CC(c1ccccc1)CC2=O (stereo not given) | 22 | 80* | -1 | 12 | -23 | 64* | 63* | 42*
CN(CCOc1ccccc1)C(=O)c1ccc(Cl)c(S(=O)(=O)N2CCCCC2)c1 | -12 | -22 | -4 | -1 | 5 | 10 | . | .
COc1ccc(NC(=S)N(C(C)C)C2CCN(C(C)C)CC2)cc1Cl | -18 | 0 | -1 | . | 9 | 17 | . | .
CCOC(=O)C1(CCCc2ccccc2)CCN(C(=O)c2cc(C)nn2CC)CC1 | 10 | -3 | 8 | 9 | -50 | -3 | . | .
Nc1nonc1-n1nnc(C(=O)N/N=C/c2cccc(Cl)c2)c1-c1cccs1 | -12 | 0 | -14 | -7 | 11 | 21 | . | .
CCN(CC(=O)Nc1ccc2c(c1)OCCO2)C(=O)CC(NC(C)=O)c1ccccc1 (stereo not given) | 28 | -5 | -3 | -11 | 4 | 23 | . | .
Cc1nnnn1/C(=C\c1ccccc1)C(=O)OCC(=O)Nc1ccc(Cl)cc1F | 6 | -3 | -1 | 4 | 8 | 67* | 61* | 61*
O=C(Nc1ccc(Cl)cc1)Nc1ccc(N2CCCC2)c(S(=O)(=O)Nc2ccccc2Cl)c1 | -12 | 2 | 87* | 14 | -37 | 96* | 90* | 24
CC(C)(C)C(O)CN1CCCC1 (stereo not given) | -2 | 5 | 1 | 3 | 9 | 9 | . | .
O=C(Sc1nnc(-c2ccccc2)o1)N1c2ccccc2Sc2ccccc21 | 4 | . | . | -4 | 11 | 60* | 22 | .
COc1ccc(/C=C/c2c(-c3ccc(OC)cc3)sc3ccc(N4CCOCC4)cc23)cc1 | -8 | 26 | 4 | 2 | 6 | 17 | . | .
CCN1CCN(c2ccc(S(=O)(=O)N3CCOCC3)cc2NC(=O)c2ccc(Cl)s2)CC1 | 13 | -13 | -3 | 12 | -6 | 27 | . | .
COC(=O)C(CO)NC(=O)C1CCCN1C(=O)CNC(=O)OCc1ccccc1 (stereo not given) | -2 | -8 | 2 | 1 | -30 | 5 | . | .
Cc1ccc(-n2nc3c(=O)n(CCCC(=O)NC4CCC(C)CC4)nc(C)c3c2C)cc1 (stereo not given) | -11 | 6 | 0 | 0 | -6 | 19 | . | .
CCCCN(CC)CCCNC(=S)Nc1ccc2nc(N3CCN(C)CC3)cc(C)c2c1 | -29 | 24 | -2 | 12 | -3 | 56* | 21 | .
Cc1nsc(Nc2ccc([N+](=O)[O-])cc2)c1C#N | 4 | 7 | 39 | 33 | -32 | 79* | 55* | 89*
